Screening data deposited in PubChem by National Center for Advancing Translational Sciences (NCATS).
ELG1 DNA repair = ELG1-dependent DNA repair inhibition; Potency, µM (highest dose often 46.1 µM), inactives show at the highest dose activity change, negative = inhibition, most hits filed as inhibitors; 330,000 compounds, 2.3% hits; HEK293T ELG1-luciferase reporter, luminescence, 16 h; DNA damage induced by 5-fluorouridine; AID 504467; further: potency means the concentration at half of the fitted maximal effect; nearly all actives have a fitted effect of over 55% in size
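Cells (2,000 per well) received 5-fluorouridine plus test compound or DMSO and were incubated 16 hr at 37 °C, 5% CO2. Luciferase activity was read by luminescence 30 min after ONE-Glo addition; signal suppression marked inhibition of damage-induced ELG1 function.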
Giardia killer = Giardia lamblia killing; Giardia lamblia trophozoite viability; activity change, % at 7.66 µM, hits read low; 340,000 compounds, 0.15% hits; in the data active means activity change below about -80%; inconclusive means between about -30% and that limit;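 further: parasites exposed to compound for two days anaerobically before the ATP read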
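Giardia lamblia trophozoites (100 cells/well) were incubated with compounds for 48 h at 37 deg C under anaerobic conditions. Viability was read as ATP content by one-step luminescence after 15-30 min at room temperature.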
DT40 TDP1 no CPT = qHTS for Inhibitors of human tyrosyl-DNA phosphodiesterase 1 (TDP1): qHTS in cells in absence of CPT. Potency, µM (series often up to 46.2 µM), for the others: top-dose activity change, negative = growth inhibition, usual class: inhibitors. DT40 Tdp1-/- hTDP1 cells, no CPT, ATP luminescence, 48 h. AID 686978, 2013. 420,000 compounds, 15% hits; further: potency means the concentration at half of the fitted maximal effect; nearly all actives have a fitted effect of over 55% in size
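Chicken DT40 Tdp1-/- cells stably complemented with human TDP1 were seeded at 400 cells/well with DMSO in place of 20 nM camptothecin. After compound pinning, cells grew at least 48 hr at 37 °C; viability read by CellTiter-Glo luminescence.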
TDP1 cell CPT = DT40-hTDP1 cell growth loss with CPT. chicken DT40 Tdp1-/-;hTDP1 cells + 20 nM CPT, ATP luminescence, 48 h. Potency, µM (highest dose often 46.2 µM), inactives show at the highest dose activity change, negative = growth inhibition, usual class: inhibitors. 420,000 compounds, 12% hits; further: potency means the concentration at half of the fitted maximal effect; nearly all actives have a fitted effect of over 55% in size
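Chicken DT40 Tdp1-/- cells complemented with human TDP1, 400 cells/well, exposed to compounds plus 20 nM camptothecin for at least 48 h at 37 C; viability read as ATP content by CellTiter-Glo luminescence.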
TDP1 inh = blocks human tyrosyl-DNA phosphodiesterase 1. recombinant TDP1, AlphaScreen DNA substrate cleavage. 350,000 compounds, 0.28% hits. Potency, µM (top dose mostly 130 µM), for inactives: at the highest dose activity change, negative = inhibition, actives largely listed as inhibitors. Q9NUW8; further: potency means the concentration at half of the fitted maximal effect; nearly all actives have a fitted effect of over 40% in size
Target sequence (Q9NUW8 whole entry, looked up): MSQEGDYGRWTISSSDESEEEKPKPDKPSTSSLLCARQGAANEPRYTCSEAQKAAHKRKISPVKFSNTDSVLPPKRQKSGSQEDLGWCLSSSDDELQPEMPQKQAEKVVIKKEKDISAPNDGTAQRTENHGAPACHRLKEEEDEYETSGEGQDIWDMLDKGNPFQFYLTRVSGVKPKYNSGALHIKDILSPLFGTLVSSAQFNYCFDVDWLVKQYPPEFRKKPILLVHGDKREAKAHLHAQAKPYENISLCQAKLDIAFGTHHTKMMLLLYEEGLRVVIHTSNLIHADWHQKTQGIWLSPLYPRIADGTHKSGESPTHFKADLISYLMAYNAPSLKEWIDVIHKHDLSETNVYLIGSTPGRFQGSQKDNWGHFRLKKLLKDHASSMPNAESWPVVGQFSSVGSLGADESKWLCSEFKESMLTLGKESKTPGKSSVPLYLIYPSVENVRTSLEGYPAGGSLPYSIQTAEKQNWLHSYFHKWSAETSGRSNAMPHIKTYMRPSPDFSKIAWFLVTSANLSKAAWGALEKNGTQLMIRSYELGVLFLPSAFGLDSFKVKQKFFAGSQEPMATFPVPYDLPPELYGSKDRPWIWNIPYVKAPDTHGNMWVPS
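Signal: AlphaScreen proximity between streptavidin donor and anti-FITC acceptor beads on intact substrate. Reaction: Tdp1 1 nM, substrate 15 nM final, 5 min RT after 15 min compound preincubation.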
IL-1B inflam inh = blocks inflammasome-driven IL-1 beta release | THP-1 LPS/ATP IL-1B secretion, AlphaLISA, 16 h; stronger effect = lower value | activity change, % at 57.5 µM | 360,000 compounds, 4.7% hits; in the data active means activity change below about -50%; inconclusive means mostly about -30% to -49%
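THP-1 cells pretreated 1 hr with compounds (up to 57.5 uM final), then stimulated with LPS (250 ng/mL final) plus ATP (1.25 mM final); secreted IL-1B measured by AlphaLISA after 16 hr, decreased signal indicating inhibition.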
Numbers without * were called inactive; ? = inconclusive; · = no result given; [ ] = another dose, or the depositor's remark. In the library only some 19% were active in any assay of this set; here they are far more common. Unless noted, the call rests on the fitted dose curve; in most records, active means well fitted curve in the direction sought with a large enough effect; inconclusive means small, poorly fitted or top-dose-only effect, or another doubt; inactive means no such curve, though single readings can be large; an effect the other way counts as inactive or inconclusive. On the % scale 0 is the no-effect control and ±100 the full control effect.

SMILES	ELG1 DNA repair	Giardia killer	DT40 TDP1 no CPT	TDP1 cell CPT	TDP1 inh	IL-1B inflam inh
CCOC(=O)c1c(C)n(-c2ccccc2)c2ccc(O)cc12	-6.0%	-10.8	?	-27.9%	5.6%	22.6
CCCCc1nnc(NC(=O)CCS(=O)(=O)c2ccc(Cl)cc2)s1	-7.4%	-1.0	7.31µM*	6.51µM*	0.2%	28.8
O=C(NCCCN1CCN(CCCNC(=O)c2cccc([N+](=O)[O-])c2)CC1)c1cccc([N+](=O)[O-])c1	1.3%	9.8	?	2.1%	5.3%	-6.0
C[C@]12c3[nH]c4cc(-c5ccco5)ccc4c3CCN1C(=O)[C@@H](CC(=O)NCC13CC4CC(CC(C4)C1)C3)C[C@@H]2C(=O)N1CCCCC1	0.9%	3.1	6.51µM*	5.17µM*	3.8%[56.1 µM]	?
CC(C)CCNc1nc(-c2ccco2)c2c(c1C#N)CCCC2	12.0%	-18.3	?	?	·	20.0
CN(C(=O)CSc1cn(CC(=O)N2CCCCC2)c2ccccc12)c1ccccc1	·	·	?	?	-5.1%	·
COc1ccc(Nc2c3c(nc4ccc(C)cc24)CCC3)cc1	-4.3%	48.7	?	?	·	-13.5
Cc1nc(-c2ccc(S(=O)(=O)N3CCN(c4cccc(C(F)(F)F)c4)CC3)cc2)co1	·	·	18.4µM*	?	4.4%	·
CCn1cc(C(=O)O)c(=O)c2cnc(N3CCN(C(=S)Nc4ccccc4)CC3)nc21	-21.1%	-1.8	?	?	3.9%	-15.1
NCCCCCCNc1nc2c(N)ncnc2n1[C@@H]1O[C@@H]2COP(=O)(O)O[C@H]2[C@H]1O	·	·	·	·	-12.1%	·
O=C(Nc1nc(-c2ccccc2)cs1)C1CCCN(S(=O)(=O)c2cccc([N+](=O)[O-])c2)C1 (stereo not given)	16.4µM*	-2.3	?	20.6µM*	5.6%	-24.8
Cc1cc(C)cc(Oc2c(C(F)(F)F)oc3c(CN4CCCC(C)C4)c(O)ccc3c2=O)c1 (stereo not given)	·	·	5.1%	7.1%	-2.1%	·
CN(CC(=O)Nc1cccc(F)c1)C(=O)c1cc(S(=O)(=O)N2CCCCC2)ccc1N1CCOCC1	-2.3%	-7.1	?	-2.9%	0.4%	-11.1
COc1cc2c(cc1OC)CN(C(C)C(=O)N1CCc3ccccc31)CC2 (stereo not given)	?	8.4	18.4µM*	?	3.3%	36.8
Oc1ccc(/C=N/n2cc(-c3ccccc3)[nH]c2=S)cc1	14.5%	-0.8	?	?	2.7%	-6.1
CC1CCc2c(nc3ncnn3c2NCCc2ccccc2F)C1 (stereo not given)	?	-10.0	13µM*	?	2.8%	·
CC1=C(C(=O)N(C(C)C)C(C)C)CC(CC(=O)NCCCCc2ccccc2)C(=O)N1Cc1ccccc1 (stereo not given)	·	·	23.1µM*	?	·	0.0
Cc1cc(O)cc(C)c1NS(=O)(=O)c1ccc2ccccc2c1	-11.5%	23.5	25.9µM*	?	·	0.7
COc1ccc(Nc2nc(NCc3ccco3)nc(N/N=C/c3ccccc3F)n2)cc1	?	?	16.4µM*	18.4µM*	10.8%	?
O=C(Nc1nc(-c2ccccc2)cs1)C1CCCN(S(=O)(=O)c2ccccc2)C1 (stereo not given)	2.31µM*	-9.1	6.51µM*	6.51µM*	-3.0%	-8.0
CCCOc1ccc(OCCNC2CCCC2)cc1	17.5%	-7.5	16.4µM*	-20.6%	-1.0%	-4.5
CCCC(CCC)C(=O)NC1CC(=O)N(c2ccc3c(c2)OCCO3)C1 (stereo not given)	·	·	-2.7%	-8.8%	-2.6%	·
CCOc1cc(CNc2ccc(CNc3ncn[nH]3)cc2)ccc1OCc1ccccc1	-29.3%	8.3	?	?	10.5%	0.2
O=C(Nc1nc(-c2ccc(Cl)s2)cs1)c1ccncc1	-2.0%	3.4	9.2µM*	9.2µM*	3.1%	-14.9
Cc1onc(-c2ccccc2)c1C(=O)Nc1nnc(COc2ccc(Cl)cc2)s1	-1.3%	-15.6	8.2µM*	5.8µM*	-1.0%	-13.4
SMILES	ELG1 DNA repair	Giardia killer	DT40 TDP1 no CPT	TDP1 cell CPT	TDP1 inh	IL-1B inflam inh
Cc1ccc(-c2ccc(/C=N\NC(=O)c3cc4c(ccc5ccccc54)o3)o2)cc1[N+](=O)[O-]	?	-1.2	9.2µM*	10.3µM*	6.7%	24.8
COc1ccc(CC(=O)Nc2nnc(C(C)(C)C)s2)cc1OC	?	-4.5	16.4µM*	?	0.0%	0.0
O=C1CCc2cc(S(=O)(=O)NCCC(=O)N3CCN(c4cccc(Cl)c4)CC3)ccc2N1	?	14.4	10.3µM*	25.9µM*	2.7%	1.5
CC(=O)c1cccc(NC(=O)C(C)OC(=O)c2cc(C)oc2C)c1 (stereo not given)	-0.1%	-12.5	-26.9%	-24.1%	0.6%	6.1
O=C(NCCCN1CCOCC1)c1nn(-c2ccccc2)c(=O)c2ccccc12	8.9%	10.8	10.5%	15.5%	2.1%	-2.0
CCOC(=O)c1ccc2ncc(-c3ccccc3)nc2c1	?	1.9	0.1%	2.0%	5.7%	49.9
O=C(N/N=C/c1ccc(O)cc1O)c1ccncc1	?	-7.1	4.61µM*	8.2µM*	·	176.4
CC(C)(C)c1ccc(CC(=O)N2CCC2(C)C(=O)Nc2cccc3c2CCCC3)cc1 (stereo not given)	·	·	?	?	·	-11.8
CCOC(=O)C(C(=O)OCC)C(Nc1cccc(Br)c1)c1ccccc1 (stereo not given)	?	11.3	?	14.6µM*	2.0%	-68.4*
COc1ccccc1-c1ccnc(-n2ncc(C(=O)NC3CCCN(Cc4ccccc4)C3)c2C)n1 (stereo not given)	·	·	-27.9%	10.4%[9.04 µM]	·	·
CCOc1ccc(S(=O)(=O)Nc2nc3ccccc3nc2Cl)cc1	-15.1%	-18.7	20.6µM*	?	·	61.0
CCCCNC(=O)c1cc(-c2ccc(OC)cc2)nc2n[nH]c(-c3cccc([N+](=O)[O-])c3)c12	·	·	18.4µM*	20.6µM*	-2.5%	·
Cc1cc(S(=O)(=O)N2CCCC(N(C)CCc3ccccn3)C2)c(C)cc1Cl (stereo not given)	?	-10.0	20.6µM*	20.6µM*	3.3%	?
CN1CCCC(OC(=O)c2ccccc2F)C1 (stereo not given)	11.9%	-25.0	16.8%	-2.7%	·	0.0
COc1ccc(CCNC(=O)c2oc3ccccc3c2C)cc1	-4.4%	-5.7	?	?	-14.1%	-9.8
C/C(=N\NC(=S)Nc1ccc(C(C)C)cc1)c1ccc2c(c1)OCO2	-2.7%	-12.1	23.1µM*	?	8.2%	-16.6
COCCn1c(=S)[nH]c2cc(C(=O)N3CCCC(C)C3)ccc2c1=O (stereo not given)	?	0.8	?	25.9µM*	-2.0%	14.7
COc1ccc(CCNC(=O)c2ccc3nc(N4CCOCC4)sc3c2)cc1OC	?	38.6	?	?	·	-4.9
